This note sets out measurements from PubChem BioAssay (EPA / NIEHS).

The AC50 is the concentration at which the activity in the assay is half-maximal.

Read-out in assay [1]: Transforming growth factor beta 1 (TGFb1), TGFB1 (gene 7040)
Nature of the assay: BSK_KF3CT_TGFb1: BioMAP Diversity Plus: KF3CT Assay for Transforming growth factor beta 1 (TGFb1) Biomarker Activity (AID 2283072). The conditions noted are these: primary human keratinocytes with fibroblasts; actives raise or lower the signal. In outline:
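Human keratinocyte plus foreskin fibroblast primary co-culture, dosed with chemical for 24 h. TGF-b1 quantified by ELISA. Activity fitted bidirectionally against DMSO negative control as baseline.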

Read-out in assay [2]: C-C motif chemokine 2 (Homo sapiens) (UniProt P13500)
Nature of the assay: BSK_KF3CT_MCP1: BioMAP Diversity Plus: KF3CT Assay for Monocyte Chemoattractant Protein 1 (MCP1/CCL2) Biomarker Activity (AID 2283073). The conditions noted are these: primary human keratinocytes with fibroblasts; actives raise or lower the signal. In outline: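 Biomarker MCP-1 is measured by ELISA in primary human keratinocytes co-cultured with foreskin fibroblasts, 24 h after chemical treatment; DMSO serves as the negative control and activity baseline.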

Read-out in assay [3]: Matrix Metallopeptidase 9 (MMP9), MMP9 (gene 4318)
Nature of the assay: BSK_KF3CT_MMP9: BioMAP Diversity Plus: KF3CT Assay for Matrix Metallopeptidase 9 (MMP9) Biomarker Activity (AID 2283074). The conditions noted are these: primary human keratinocytes with fibroblasts; actives raise or lower the signal. The gist of the method: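 Human keratinocyte and foreskin fibroblast co-culture exposed to chemicals for 24 h; MMP9 biomarker measured by ELISA, bidirectional fitting relative to DMSO; cytotoxicity tracked by SRB total protein staining in parallel cultures.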

Read-out in assay [4]: urokinase plasminogen activator (uPA), PLAU (gene 5328)
Kind of assay: BSK_KF3CT_uPA: BioMAP Diversity Plus: KF3CT Assay for urokinase plasminogen activator (uPA) Biomarker Activity (AID 2283075). The conditions noted are these: primary human keratinocytes with fibroblasts; actives raise or lower the signal. The gist of the method: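 Primary human keratinocyte/foreskin fibroblast co-culture exposed to chemical; uPA measured by ELISA at 24 h. Bidirectional fit versus DMSO, with parallel SRB total-protein staining for cytotoxicity.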

Read-out in assay [5]: CD40, CD40 (gene 958)
Nature of the assay: BSK_LPS_CD40: BioMAP Diversity Plus: LPS Assay for CD40 Biomarker Activity (AID 2283076). The settings on record: primary human HUVEC with PBMC; actives raise or lower the signal. In outline:
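Using a multiplexed primary human co-culture (umbilical vein endothelium plus PBMC), CD40 was read by ELISA 24 h after dosing, with cytotoxicity tracked by sulforhodamine B staining of parallel cultures and activity fitted bidirectionally versus DMSO.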

Read-out in assay [6]: E-selectin (Homo sapiens) (UniProt P16581)
Nature of the assay: BSK_LPS_Eselectin: BioMAP Diversity Plus: LPS Assay for Eselectin Biomarker Activity (AID 2283077). The conditions noted are these: primary human HUVEC with PBMC; actives raise or lower the signal. The gist of the method:
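Dose chemical onto LPS-driven HUVEC/PBMC co-culture; after 24 h, run ELISA for E-selectin; fit up- and down-going responses relative to DMSO control.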

Read-out in assay [7]: Interleukin-8 (IL8), CXCL8 (gene 3576)
Kind of assay: BSK_LPS_IL8: BioMAP Diversity Plus: LPS Assay for Interleukin-8 (IL8) Biomarker Activity (AID 2283078). The conditions noted are these: primary human HUVEC with PBMC; actives raise or lower the signal. In outline:
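In this LPS system, chemical-treated human umbilical vein endothelium/PBMC co-cultures were harvested at 24 h for IL-8 ELISA.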

Assay [8] in a line: BSK_LPS_SRB: Viability Assessment in the BioMAP Diversity Plus: LPS Assay (AID 2283079).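 Also: total protein by sulforhodamine B absorbance as a cytotoxicity measure; measured one day after compound addition; fitted in both directions against DMSO so loss or gain of signal counts.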 The settings on record: primary human HUVEC with PBMC. The gist of the method: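 Cytotoxicity endpoint in human endothelial–PBMC co-culture: 24 h exposure, then SRB (0.1%) staining, 560 nm read.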
Read-out in assay [9]: Interleukin-1 alpha (IL1a), IL1A (gene 3552)
Nature of the assay: BSK_LPS_IL1a: BioMAP Diversity Plus: LPS Assay for Interleukin-1 alpha (IL1a) Biomarker Activity (AID 2283080). The conditions noted are these: primary human HUVEC with PBMC; actives raise or lower the signal. The gist of the method:
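Primary human HUVEC and PBMC co-culture stimulated with LPS is dosed and harvested at 24 h. Both increases and decreases in ELISA-measured IL-1a are scored relative to DMSO.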

Read-out in assay [10]: Monocyte Chemoattractant Protein-1 (MCP1), CCL2 (gene 6347)
Kind of assay: BSK_LPS_MCP1: BioMAP Diversity Plus: LPS Assay for Monocyte Chemoattractant Protein-1 (MCP1) Biomarker Activity (AID 2283081). The settings on record: primary human HUVEC with PBMC; actives raise or lower the signal. The gist of the method:
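Values derive from bidirectional fitting against DMSO of ELISA-measured MCP-1 in a human primary endothelial and mononuclear cell co-culture, 24 h after chemical addition under LPS activation.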

Assay [11] is described as follows: BSK_LPS_PGE2: BioMAP Diversity Plus: LPS Assay for Prostaglandin E2 (PGE2) Biomarker Activity (AID 2283082). The conditions noted are these: primary human HUVEC with PBMC; actives raise or lower the signal. In outline: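 HUVEC plus PBMC co-culture stimulated with LPS; secreted PGE2 quantified by ELISA 24 h after chemical dosing. Activity fitted bidirectionally against DMSO as negative control and baseline; parallel SRB total-protein staining served as cytotoxicity check.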

Read-out in assay [12]: Macrophage colony-stimulating factor (MCSF), CSF1 (gene 1435)
Kind of assay: BSK_LPS_MCSF: BioMAP Diversity Plus: LPS Assay for Macrophage colony-stimulating factor (MCSF) Biomarker Activity (AID 2283083). The conditions noted are these: primary human HUVEC with PBMC; actives raise or lower the signal. In outline:
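Bidirectional fit versus DMSO of ELISA-measured M-CSF in co-cultured human umbilical vein endothelial cells and PBMC, sampled 24 h after dosing.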

Read-out in assay [13]: Tissue Factor, F3 (gene 2152)
Kind of assay: BSK_LPS_TissueFactor: BioMAP Diversity Plus: LPS Assay for Tissue Factor Biomarker Activity (AID 2283084). The conditions noted are these: primary human HUVEC with PBMC; actives raise or lower the signal. The gist of the method: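 Read-out: CD142 ELISA, 24 h. System: LPS-driven human endothelial/PBMC co-culture. Analysis: up- or down-signal fitted against DMSO.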

Read-out in assay [14]: Tumor necrosis factor (Homo sapiens) (UniProt P01375)
Kind of assay: BSK_LPS_TNFa: BioMAP Diversity Plus: LPS Assay for Tumour Necrosis Factor alpha (TNFa) Biomarker Activity (AID 2283085). The settings on record: primary human HUVEC with PBMC; actives raise or lower the signal. In outline:
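Human umbilical vein endothelial cells co-cultured with PBMC were exposed to test chemical and TNFa measured by ELISA 24 h after dosing. Bidirectional curve fitting was done relative to DMSO as negative control and baseline.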

Read-out in assay [15]: Vascular cell adhesion molecule 1 (VCAM1), VCAM1 (gene 7412)
Kind of assay: BSK_LPS_VCAM1: BioMAP Diversity Plus: LPS Assay for Vascular cell adhesion molecule 1 (VCAM1) Biomarker Activity (AID 2283086). The settings on record: primary human HUVEC with PBMC; actives raise or lower the signal. In outline:
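Human umbilical vein endothelial cells co-cultured with peripheral blood mononuclear cells under LPS stimulation were exposed to test chemical for 24 h. VCAM-1 levels were then measured by ELISA, with bidirectional curve fitting relative to DMSO as negative control and baseline.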

Read-out in the next assay: CD38, CD38 (gene 952)
Kind of assay: BSK_SAg_CD38: BioMAP Diversity Plus: SAg Assay for CD38 Biomarker Activity (AID 2283087). The conditions noted are these: primary human HUVEC with PBMC; actives raise or lower the signal. The gist of the method: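 Fluorescence ELISA of cell-surface CD38 served as the read-out, with either increase or decrease fitted against DMSO controls. Cells were a human umbilical vein endothelium plus PBMC co-culture under SEB/TSST-1 stimulation, measured 24 h after dosing.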

Read-out in assay [16]: CD40, CD40 (gene 958)
Kind of assay: BSK_SAg_CD40: BioMAP Diversity Plus: SAg Assay for CD40 Biomarker Activity (AID 2283088). The conditions noted are these: primary human HUVEC with PBMC; actives raise or lower the signal. In outline: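 Endpoint derived by fitting increases or decreases versus DMSO controls. CD40 is detected by fluorescence ELISA in a human vascular co-culture of endothelium and PBMC at 24 h.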

Read-out in a further assay: CD69, CD69 (gene 969)
Nature of the assay: BSK_SAg_CD69: BioMAP Diversity Plus: SAg Assay for CD69 Biomarker Activity (AID 2283089). The settings on record: primary human HUVEC with PBMC; actives raise or lower the signal. The gist of the method:
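Endothelial/PBMC co-culture; chemical added; 24 h incubation; CD69 ELISA with fluorescence detection; bidirectional fit vs DMSO.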

Read-out in assay [17]: Monocyte Chemoattractant Protein-1 (MCP1), CCL2 (gene 6347)
Nature of the assay: BSK_SAg_MCP1: BioMAP Diversity Plus: SAg Assay for Monocyte Chemoattractant Protein-1 (MCP1) Biomarker Activity (AID 2283090). The conditions noted are these: primary human HUVEC with PBMC; actives raise or lower the signal. The gist of the method:
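MCP-1 levels in the endothelial–PBMC SAg co-culture were quantified by ELISA at 24 h post-dosing; both increases and decreases versus DMSO scored. Cytotoxicity monitored by SRB total protein in parallel cultures.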

Read-out in assay [18]: E-selectin (Homo sapiens) (UniProt P16581)
Nature of the assay: BSK_SAg_Eselectin: BioMAP Diversity Plus: SAg Assay for Eselectin Biomarker Activity (AID 2283091). The conditions noted are these: primary human HUVEC with PBMC; actives raise or lower the signal. The gist of the method:
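Endpoint values derive from bidirectional fitting relative to DMSO, using ELISA-measured E-selectin in a human vascular co-culture (umbilical vein endothelium plus PBMC) sampled 24 h after dosing.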

Each structure is given as a SMILES string. The source made the active and inactive calls. The calls were made as follows: active = hit-call score of the fitted dose curve at least 0.9, where 1 is the maximum; inactive = score below 0.9.

Sequence of E-selectin (Homo sapiens) (P16581 whole entry, looked up): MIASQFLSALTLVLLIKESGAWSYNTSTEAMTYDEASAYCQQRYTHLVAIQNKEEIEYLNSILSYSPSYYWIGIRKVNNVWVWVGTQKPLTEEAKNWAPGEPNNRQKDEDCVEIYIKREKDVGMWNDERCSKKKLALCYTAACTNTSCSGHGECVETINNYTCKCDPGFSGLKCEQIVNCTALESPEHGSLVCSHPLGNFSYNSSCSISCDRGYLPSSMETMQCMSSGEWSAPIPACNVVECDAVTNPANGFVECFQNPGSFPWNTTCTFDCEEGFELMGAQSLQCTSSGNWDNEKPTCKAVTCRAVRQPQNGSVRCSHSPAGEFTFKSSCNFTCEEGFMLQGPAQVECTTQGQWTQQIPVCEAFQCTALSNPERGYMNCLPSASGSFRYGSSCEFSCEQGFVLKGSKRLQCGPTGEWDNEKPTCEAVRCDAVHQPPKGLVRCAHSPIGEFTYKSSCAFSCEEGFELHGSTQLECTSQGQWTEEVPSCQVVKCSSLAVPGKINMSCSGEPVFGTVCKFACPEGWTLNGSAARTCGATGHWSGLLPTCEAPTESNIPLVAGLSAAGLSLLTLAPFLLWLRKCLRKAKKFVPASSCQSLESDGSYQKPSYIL
Sequence of Tumor necrosis factor (Homo sapiens) (P01375 whole entry, looked up): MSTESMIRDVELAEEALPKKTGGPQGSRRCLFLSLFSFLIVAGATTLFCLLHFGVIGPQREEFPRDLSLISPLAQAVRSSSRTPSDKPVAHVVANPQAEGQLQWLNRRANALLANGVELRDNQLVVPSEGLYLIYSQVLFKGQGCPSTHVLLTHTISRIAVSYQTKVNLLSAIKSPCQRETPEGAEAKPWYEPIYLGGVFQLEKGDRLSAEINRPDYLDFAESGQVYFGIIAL

For the compound `CCCCCCCCCCCCCCCCCC(=O)O`, the outcome is “inactive” in [1]; “inactive” in assay [2]; “inactive” in assay [3]; “inactive” in [4]; “inactive” in the assay with CD40, CD40 (gene 958) [5]; “inactive” in assay [6]. For the same compound, the outcome in assay [7], in assay [10], in [11], in assay [12], in assay [13] and in assay [15] was inactive. Besides, the outcome with CD38, CD38 (gene 952) is “inactive”; with CD69, CD69 (gene 969) it was “inactive”; in [17] it was “inactive”; in [18], “inactive”. Also, the AC50 in [8] is 20 µM (active); in assay [9] it was 20 µM (active); in [14] it was 4.09 µM (active); with CD40, CD40 (gene 958) [16], 25.8 µM (active).

In the case of `Cc1cccc(C)c1O`, the outcome in assay [1] is “inactive”; in assay [2], “inactive”; in [3] it was “inactive”; in assay [4], “inactive”; with CD40, CD40 (gene 958) [5], “inactive”; in assay [6], “inactive”. Also, the outcome in assay [7], in assay [8], in assay [9], in [10], in assay [12] and in assay [13] was inactive. The outcome in assay [15] was “inactive”; with CD38, CD38 (gene 952), “inactive”; with CD40, CD40 (gene 958) [16], “inactive”; with CD69, CD69 (gene 969) it was “inactive”; in assay [18], “inactive”. Further, the AC50 in assay [11] was 4.8 µM (active).

`COCCOC[C@H](CC1(C(=O)NC2CCC(C(=O)O)CC2)CCCC1)C(=O)Oc1ccc2c(c1)CCC2` (some centres not stated): the outcome in [1] is “inactive”; in assay [2], “inactive”; in [3] it was “inactive”; in assay [4], “inactive”; with CD40, CD40 (gene 958) [5], “inactive”; in [6] it was “inactive”. Also, the result in [7], in assay [8], in assay [9], in assay [10], in assay [11] and in assay [13] was inactive. Besides, the outcome in [14] is “inactive”; in assay [15], “inactive”; with CD38, CD38 (gene 952) it was “inactive”; in the assay with CD40, CD40 (gene 958) [16], “inactive”; in the assay with CD69, CD69 (gene 969) it was “inactive”; in assay [17] it was “inactive”. In addition, in assay [18], the result was inactive.
